Measurements published in paper PMC7819943, “Rice protein-binding microarrays: a tool to detect cis-acting elements near promoter regions in rice”.
Over roughly 68,000 sequences, “fluorescence intensity (a.u.)” has its median near 9,100; the highest 2% begin near 16,000. This excerpt belongs to a sample that is enriched for the highest values.

target: OsWRKY34 (Oryza sativa, UniProt Q0JBA9 1-250); assay: protein-binding microarray (RPBM); PBS, 2% BSA, 51.3 ng/ul salmon testes DNA, 50 uM zinc acetate, 200 nM TF, 25 C, 1 h; high values mean tight binding; settings: protein: recombinant; tags: N-terminal polyhistidine and DsRed monomer fusion (pET32a); label: CyDye5-dUTP incorporated in the synthesized complementary strand; 3' TTTTT single-stranded linker to array surface; dsDNA, one strand shown
Method in brief: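 Polyhistidine-tagged DsRed fusions of transcription factors, joined at the N-terminus, were expressed in E. coli BL21-CodonPlus and isolated on Ni–NTA. They were incubated at 200 nM for 1 h at 25 °C on a custom Agilent array, double-stranded and BSA-blocked, in PBS with 2% BSA, salmon testes DNA and 50 µM zinc acetate. The binding signal is per-feature fluorescence intensity (arbitrary units) read on an Axon 4000B scanner after washing.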

OsWRKY34, sequence (Q0JBA9 entry or part of it): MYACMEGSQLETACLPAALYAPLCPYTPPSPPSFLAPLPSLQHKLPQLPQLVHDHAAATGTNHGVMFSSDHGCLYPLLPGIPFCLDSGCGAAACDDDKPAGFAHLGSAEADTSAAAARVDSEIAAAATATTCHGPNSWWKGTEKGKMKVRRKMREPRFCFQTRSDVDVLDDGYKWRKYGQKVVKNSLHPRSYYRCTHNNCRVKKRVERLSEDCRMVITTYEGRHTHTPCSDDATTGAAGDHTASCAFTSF

Sequence | binding signal
AACGCGTGTATTTCTATGCTTTTGATATTGATCTTGCATCCGGAGTCACCTAGTGCAG | 8230 fluorescence intensity (a.u.)
TTAGGGGTAGGCTAGAGATTGATTGGGGCTTATATGATAACGGAGTCACCTAGTGCAG | 19700 fluorescence intensity (a.u.)
ATCAAGCCGAATAGTGCTGACATCTTCATTCTGGTTTTTTCGGAGTCACCTAGTGCAG | 9510 fluorescence intensity (a.u.)
GGGAGGGGTGCGGCGCGGTGGCGCTGGAGCGGAGGAGCGTCGGAGTCACCTAGTGCAG | 9990 fluorescence intensity (a.u.)
CAACCCCTTACTTCATCACCTACTCATGTCAACACATAGCCGGAGTCACCTAGTGCAG | 8850 fluorescence intensity (a.u.)
GTCGGGCGGGAGCGGTGCAGGGTGGAGGAGGTGGGCGGGGCGGAGTCACCTAGTGCAG | 22900 fluorescence intensity (a.u.)
CCTCCGTTTCTAAATATTTAACGCCATTGACTTTTTAGCACGGAGTCACCTAGTGCAG | 9160 fluorescence intensity (a.u.)
TCTCCCTTTCATTTTTATGTATGTTGGAATTATTTTTGTTCGGAGTCACCTAGTGCAG | 8590 fluorescence intensity (a.u.)
CCGTTTCCCGCCGCTGTCTCCCGCCGGAGCCGCCCCTGCTCGGAGTCACCTAGTGCAG | 9030 fluorescence intensity (a.u.)
TCAAACCTCGCGACTTCTTCTTCCACCTCTCGCTCCGGGCCGGAGTCACCTAGTGCAG | 11800 fluorescence intensity (a.u.)
ATTGAGCGATTTTCGGTATTTCACGATGGGTTATATTTTACGGAGTCACCTAGTGCAG | 8720 fluorescence intensity (a.u.)
ATTTGTTCCCATCCATCTCGGCCCTGTCGCCATTGTGCCACGGAGTCACCTAGTGCAG | 9450 fluorescence intensity (a.u.)
CATTACTTTTTTGGTGGACTTGCAAAAACATGGGCATTTTCGGAGTCACCTAGTGCAG | 8680 fluorescence intensity (a.u.)
TTATCACAGATTCACAGTCCTTTGCCTTCATAAACACCTCCGGAGTCACCTAGTGCAG | 65500 fluorescence intensity (a.u.)
CTCTCGCCCTTCGCGCTGACCTCCTCACAGCTGCTCTCGCCGGAGTCACCTAGTGCAG | 8440 fluorescence intensity (a.u.)
GTCTCCATTGCACCCACGTTGGATCCGCCCTTGCACATGGCGGAGTCACCTAGTGCAG | 8470 fluorescence intensity (a.u.)
AAAAGGCGTTTGCTTGTTTTTGCTGTGGGTTAATTCGCCTCGGAGTCACCTAGTGCAG | 8090 fluorescence intensity (a.u.)
GTTTTAAAATGGTTGACACCGTTGACTTTTTAGCACGTGTCGGAGTCACCTAGTGCAG | 30100 fluorescence intensity (a.u.)
GTAGTAGGGGAGGAGTGTATCTAGTAGTATAGGGAGGGAGCGGAGTCACCTAGTGCAG | 13000 fluorescence intensity (a.u.)
TTTGTTTTGAGCCGAACAAATCGGTAGTCAGTGGGCGGGGCGGAGTCACCTAGTGCAG | 11900 fluorescence intensity (a.u.)
CCATCACCACCTCCCGATCCGCGCGCTTTCTCTCCCGCGCCGGAGTCACCTAGTGCAG | 9090 fluorescence intensity (a.u.)

Sequence | binding signal
CCATGTCCGGATTCTCTAGGATTGCCTCCAATTTCTTCGCCGGAGTCACCTAGTGCAG | 8890 fluorescence intensity (a.u.)
CACCGCCATCTTCCTCTTCTTCTTCGTCGTCGTGGTTGGCCGGAGTCACCTAGTGCAG | 11100 fluorescence intensity (a.u.)
TTAATGTATGACACTGTTGACTTTTTTTCCAACGTTTGACCGGAGTCACCTAGTGCAG | 21900 fluorescence intensity (a.u.)
GTGTTCTCATTGTATTGGGTATTCAAATGTTTTGTAATATCGGAGTCACCTAGTGCAG | 9730 fluorescence intensity (a.u.)
CTCGTCGTCGCCTCCGCTCCTTGCGCCATCTCGCGGCGCCCGGAGTCACCTAGTGCAG | 9480 fluorescence intensity (a.u.)
GCCGCTTGCCCTCGCAGCCGCTCCGCCTGCCTCCGCCCACCGGAGTCACCTAGTGCAG | 10000 fluorescence intensity (a.u.)
TCCATCACTAGCTATTTTGGTACTTTCATCTACTTATTACCGGAGTCACCTAGTGCAG | 8340 fluorescence intensity (a.u.)
GAATCTGCTTCTCATTCTTTTTTTCTTGCTGATCATCATGCGGAGTCACCTAGTGCAG | 10200 fluorescence intensity (a.u.)
AGCGGTTTCTTGGTTGGGGTTTAGTGTCTGCATTGGATATCGGAGTCACCTAGTGCAG | 18200 fluorescence intensity (a.u.)
GACAATTTCTTTTTCCGATGGGATTTTAGTTTTTTGTTTTCGGAGTCACCTAGTGCAG | 9700 fluorescence intensity (a.u.)
GGCGGCGGCGGGGTGGCCTTGGCCGGGTGCCTTGGTGGATCGGAGTCACCTAGTGCAG | 10300 fluorescence intensity (a.u.)
CGTTTTTGCTCGGGTGGGCTGGGTTAGGGACTCATCTGCACGGAGTCACCTAGTGCAG | 23800 fluorescence intensity (a.u.)
TGCAGTGGCTCCGTCGCTCAGTGAACATCCAGTCCCATTTCGGAGTCACCTAGTGCAG | 9900 fluorescence intensity (a.u.)
AGCCGATCAGCTTCCAGCTCTTCATCCCAGCTTGCATCGTCGGAGTCACCTAGTGCAG | 9300 fluorescence intensity (a.u.)
TCTCACTCTCTCACACACACACTCTCTCTCTCTGCTAGCTCGGAGTCACCTAGTGCAG | 9820 fluorescence intensity (a.u.)
GGATTTTTGACGGGGTTTTGCAACGGACTTGACTTGTTTACGGAGTCACCTAGTGCAG | 8320 fluorescence intensity (a.u.)
TGTGCCTCCGGATTTGACCTTTCCTCGAACCTTCTTCTTCCGGAGTCACCTAGTGCAG | 13300 fluorescence intensity (a.u.)
CGTCCAGTCCGCTCCCTCCCTCATTCATTCGGTTCGGTAACGGAGTCACCTAGTGCAG | 8870 fluorescence intensity (a.u.)
GAGCTTGGGGTTGTGTATGGTGGTGGTGGTGTGGTAGCTACGGAGTCACCTAGTGCAG | 33200 fluorescence intensity (a.u.)
ACTTTGATTGGGCTGGGTTCATATGAGATTAGGGGAAAAACGGAGTCACCTAGTGCAG | 13500 fluorescence intensity (a.u.)
ACGCAGGGGAGGGAGGGAGCGGTGGTGGTGGCGGCGGCGCCGGAGTCACCTAGTGCAG | 14000 fluorescence intensity (a.u.)

Sequence | binding signal
CGTACCTTCTCTGTTGAATCTCCTGTTCGCTTTTCTGTTACGGAGTCACCTAGTGCAG | 9160 fluorescence intensity (a.u.)
AATCTGTTTTTTGCTTTTTTGCCCTTTTCACGGTTTTTCCCGGAGTCACCTAGTGCAG | 10800 fluorescence intensity (a.u.)
TGATTTTTTAGGGAGGGGTGGTTAGTATAAGAGGGTTTTCCGGAGTCACCTAGTGCAG | 20000 fluorescence intensity (a.u.)
TGGGTCTCTTGGGGTCGGTGGGGCGGTCGTCGTCCGTGCCCGGAGTCACCTAGTGCAG | 11400 fluorescence intensity (a.u.)
ATTCAAATTTGTCAAACATTGTTTTCTTCTCTTTCATATCCGGAGTCACCTAGTGCAG | 8650 fluorescence intensity (a.u.)
TACTCCTTATATTCCTTCATTTTTCAGCCTCGATCAGCTCCGGAGTCACCTAGTGCAG | 8130 fluorescence intensity (a.u.)
TTACTACTGCATTATCAAGTGTATCTTGCCATGTACTTCCCGGAGTCACCTAGTGCAG | 12100 fluorescence intensity (a.u.)
ACGTCCAAATCACATTATATCAGTTCCTGTTTGTAACCGCCGGAGTCACCTAGTGCAG | 8550 fluorescence intensity (a.u.)
TGGTTCGCTCGGTGGGTGGTGGTGGTTCTGTGAGCCCGCGCGGAGTCACCTAGTGCAG | 18400 fluorescence intensity (a.u.)
TATGTGCTAAAAAGTCAACGGTGTCAAACATTTCGAAACGCGGAGTCACCTAGTGCAG | 14000 fluorescence intensity (a.u.)
AGCGTCGCTGCCATCATCGCCGTCGCGTCGCTCGTCGCCGCGGAGTCACCTAGTGCAG | 8220 fluorescence intensity (a.u.)
GATCCAAGAGTGGAGAAGGAGAGGGGTGGGGAGCCGGCGACGGAGTCACCTAGTGCAG | 9460 fluorescence intensity (a.u.)
GAGGAAATGCCTGGGAGGAGGAGGAGGGACTCGGGGCGGGCGGAGTCACCTAGTGCAG | 13300 fluorescence intensity (a.u.)
AATGTATGACACCGTTGACTTCTTGACCAACGTTTAACCACGGAGTCACCTAGTGCAG | 18700 fluorescence intensity (a.u.)
AGCATATCAGCCACTCTTTCTTCTTTGTCTTTATCAACTCCGGAGTCACCTAGTGCAG | 8250 fluorescence intensity (a.u.)
GGGCTAGTGTTTTTATGGTGTGGTTGGGGATTCAGCTTGCCGGAGTCACCTAGTGCAG | 11600 fluorescence intensity (a.u.)
TTAGTTTTGTTAGATCGTCGATTTTGATTAGTGCGTTTGACGGAGTCACCTAGTGCAG | 9190 fluorescence intensity (a.u.)
TCAATTATTCAGGGTTTCTTCTGGTTCTTGTCTCGCCATGCGGAGTCACCTAGTGCAG | 8630 fluorescence intensity (a.u.)
TCTGGTTGATTGATCGATTTGGGGAATTGGGGATCTAGCTCGGAGTCACCTAGTGCAG | 12000 fluorescence intensity (a.u.)
TTACCGATGCGACCTGTCCCTGTCACTCCCGCCTCGGTAACGGAGTCACCTAGTGCAG | 9060 fluorescence intensity (a.u.)
AAGGCGGGAGGTTGAGAGAGAGATAAGGGAGAGAGAGGGGCGGAGTCACCTAGTGCAG | 8120 fluorescence intensity (a.u.)

Sequence | binding signal
CTCTCTCTCTCTCTGCAGCTAGGCCATATGCATCTCTCCTCGGAGTCACCTAGTGCAG | 9070 fluorescence intensity (a.u.)
AGATTTGGTTTTTTAGGCCGGTTTTTCGTTTTGTCGCCCTCGGAGTCACCTAGTGCAG | 8750 fluorescence intensity (a.u.)
AATAGGGCATGAACCCCAGCCATTTCTCCTCATCCCACACCGGAGTCACCTAGTGCAG | 63200 fluorescence intensity (a.u.)
GCCTCGATCGCGGCGGTGGCGGTGGGGAGGGGAGCGCACCCGGAGTCACCTAGTGCAG | 19000 fluorescence intensity (a.u.)
ATCTCTTTCATCCGATTACTGTGTTTTTTCTGTGGTCCAACGGAGTCACCTAGTGCAG | 8410 fluorescence intensity (a.u.)
TGTTCGGTGGGCGAGGAGAGGAGTGGGTGGGAGTGGACTGCGGAGTCACCTAGTGCAG | 8780 fluorescence intensity (a.u.)
TGTGCTTCTTTTTTTAATTTCTCTCTCTGTTTGCTTCTCTCGGAGTCACCTAGTGCAG | 9720 fluorescence intensity (a.u.)
TCAAAATATTTGACACCGTTGACTTTTTAGGACGTGTTTACGGAGTCACCTAGTGCAG | 24900 fluorescence intensity (a.u.)
GGAGGAGGCTGGTAGGGGAGGCGGGAGTCCGGCGGCGAGGCGGAGTCACCTAGTGCAG | 8640 fluorescence intensity (a.u.)
GTTGCATTTGCCGCTGCGACACGGACCCCGCCTTAATAACCGGAGTCACCTAGTGCAG | 9020 fluorescence intensity (a.u.)
CAGCCCACCGCCGCATCCTCGCAACCACTGTCTCGCTCTCCGGAGTCACCTAGTGCAG | 17000 fluorescence intensity (a.u.)
GAATTCATACTTTTTCCTATATTTATCTTTGGCCTTAATCCGGAGTCACCTAGTGCAG | 8560 fluorescence intensity (a.u.)
CTGTTGTGTTGTGTTGTAATATGATTATGTGGGTGCTTATCGGAGTCACCTAGTGCAG | 8390 fluorescence intensity (a.u.)
ACCGTTGACTTTTTAGCACATGATTGATCGTTCGTTTTATCGGAGTCACCTAGTGCAG | 33800 fluorescence intensity (a.u.)
TTTTTTTGCTTTTTCACTATTTTTTTATTTTGACGGACGACGGAGTCACCTAGTGCAG | 9300 fluorescence intensity (a.u.)
CCTTCTATTTTTCCGTCACATCAAATGTTTGGACACATGTCGGAGTCACCTAGTGCAG | 9670 fluorescence intensity (a.u.)
AAACCTCCACCACCACCGCCACCACCGCCGCGCAAAACCCCGGAGTCACCTAGTGCAG | 8700 fluorescence intensity (a.u.)
CCTCGCCGTCGCCGGTCCTCGTCTCCTCCTCTATCTATATCGGAGTCACCTAGTGCAG | 8600 fluorescence intensity (a.u.)
AACCTCCACACACCCGCTCATACTACAAGCTAGGTAATCACGGAGTCACCTAGTGCAG | 8040 fluorescence intensity (a.u.)
GATCGAATCGAATAGAGTACATTCTCTACAGGGGAGGGGACGGAGTCACCTAGTGCAG | 9760 fluorescence intensity (a.u.)
CACCTGACCCATTCTTGCTTACCTTATATTTAGCATACTCCGGAGTCACCTAGTGCAG | 8160 fluorescence intensity (a.u.)
